The campaign covered roughly 1,400 compounds. About 1,000 (71%) were called active. The rule behind the calls is not given here. So high a share suggests a set chosen from earlier hits. Only a sample is shown. Entries with a potency or affinity are not part of this list.
Experiment: inhibitors of HIV Env-driven cell fusion, dose response, cherry-pick (AID 652057)
Settings: HeLa-JRFL Env/CEM21 cell fusion, luciferase; series mostly up to 35 µM

Activity change, negative = inhibition, inactive:
C=CC[n+]1c(-c2ccc(C)cc2)csc1NNC(=O)Nc1ccccc1
O=C1c2cccc(OCc3ccc(F)cc3)c2CCN1Cc1ccccc1
NC(=S)c1ccc(OCCCc2ccccc2)cc1
O=C(C[C@H]1C[C@@H]2c3cc(NC(=O)C4CCC4)ccc3O[C@@H]2[C@@H](CO)O1)NCc1ccc2c(c1)OCO2
C=CCOc1c(Br)cc(CNc2ccc(NC(=O)C(C)C)c(OC)c2)cc1OC
CC1(C)N=C(N)N=C(N)N1CCCCc1ccccc1
COc1cc(-c2c(-c3cc(OC)c(OC)c(OC)c3)noc2C)ccc1F
O=C(CNC(=O)c1cccc(-n2cccc2)c1)Nc1ccccc1Br
COc1ccccc1S(=O)(=O)Nc1ccc2c(c1)C(=O)N(C)C[C@@H](OC)[C@@H](C)CN[C@@H](C)CO2
CCCNC(=O)C[C@H]1C[C@H]2c3cc(NC(=O)CN(C)C)ccc3O[C@H]2[C@@H](CO)O1
COc1ccc(NC(=O)c2ccc(Cl)c(S(=O)(=O)N3CCc4ccccc4C3)c2)cn1
O=C(Nc1ccc(F)cc1)Nc1ccc2c(c1)[C@@H]1C[C@H](CC(=O)N3CCCCC3)O[C@@H](CO)[C@@H]1O2
COc1ccccc1Oc1ccc(S(=O)(=O)NCc2ccccn2)cc1
O=C(Nc1ccc(Oc2ccccc2)cc1)c1csc([C@H]2C[C@H](O)[C@@H](CO)O2)n1
COc1ccc(OC)c(-c2cc(C(=O)Nc3c(C)nn(Cc4ccc(Cl)cc4)c3C)no2)c1
CCCCS(=O)(=O)N1CCN(C(=O)C(=O)c2cccc(C(F)(F)F)c2)CC1
CCS(=O)(=O)Nc1ccc2c(c1)C(=O)N(C)C[C@H](OC)[C@@H](C)CN(C(=O)C1CCC1)[C@H](C)CO2
CN(C)Cc1cn(CC[C@@H]2CC[C@H](N)[C@H](CO)O2)nn1
Nc1nonc1C(=O)NCCNCc1cc(Br)ccc1OCc1ccccc1F
CN1CCN(C(=O)C[C@H]2C[C@@H]3c4cc(NS(C)(=O)=O)ccc4O[C@@H]3[C@H](CO)O2)CC1
O=C(Nc1ccc(C(=O)OC2CCCCC2)cc1)c1ccncc1
CCCCOc1ccc(S(=O)(=O)Nc2cccnc2)cc1
C[C@H](CO)N1C[C@H](C)[C@@H](CN(C)C(=O)Nc2cccc3ccccc23)OCCCC[C@H](C)Oc2ccc(N(C)C)cc2C1=O
C[C@H]1CN([C@@H](C)CO)C(=O)c2cccc(NC(=O)c3ccncc3)c2O[C@@H]1CN(C)C(=O)Nc1cccc2ccccc12
O=C(C[C@@H]1C[C@H]2c3cc(NC(=O)Nc4ccccc4)ccc3O[C@H]2[C@H](CO)O1)NCc1cccnc1
O=C(NCc1cccnc1)c1c[nH]c2cc3c(cc2c1=O)OCCO3
COc1cc(CSc2nnnn2-c2ccc(C)cc2)cc(OC)c1OC
c1ccc2c(c1)ncn2CCCCOc1ccc2c(c1)CCC2
Cc1ccc(Cn2ncc3c(N4CCN(Cc5ccc(Cl)cc5)CC4)ncnc32)cc1
COc1ccc(C)cc1NC(=O)CCNS(=O)(=O)c1ccc2c(c1)CC(C)N2C(C)=O (stereo unspecified)
CCOC(=O)C1CCN(C(=O)c2ccc3c(c2)C(=O)N(c2ccccc2C)C3=O)CC1
COc1ccc(OCC(=O)Nc2ccccc2N2CCCCC2)cc1
OCC[C@@H]1C[C@@H](O)[C@H](O)[C@]2(OCc3ccccc32)O1
Cc1ccc(Cn2ncc3c(N4CCN(c5ccc(C)cc5)CC4)ncnc32)cc1
c1ccc2c(c1)CCN(c1ncnc3c1[nH]c1ccccc13)C2
CC(=O)c1ccc(S(=O)(=O)N2CCN(c3nc4c(C)c(C)ccc4cc3C#N)CC2)cc1
O=C(C[C@H]1C[C@@H]2c3cc(NC(=O)C4CCC4)ccc3O[C@@H]2[C@@H](CO)O1)NCC(F)(F)F
CC(=O)C1=C(C)NC(=S)NC1c1ccccc1 (stereo unspecified)
CCOC(=O)C1CCCN(Cc2nc(N)nc(Nc3ccc(OC)cc3)n2)C1 (stereo unspecified)
COC(=O)[C@@]1(Cc2ccc(F)cc2)[C@H]2c3cc(C(=O)N(C)C)n(CCO)c3C[C@H]2CN1C(=O)c1ccccc1
N#CCSc1nnc(-c2sc3ccccc3c2Cl)o1
CO[C@H]1CN(C)C(=O)c2cc(NC(C)=O)ccc2OC[C@@H](C)N(Cc2nccs2)C[C@H]1C
CO[C@H]1CN(C)C(=O)c2cc(NS(=O)(=O)c3ccc(Cl)cc3)ccc2OC[C@@H](C)N(C)C[C@@H]1C
CCNC(=O)C[C@@H]1CC[C@@H]2[C@H](COC[C@@H](O)CN2C(=O)c2ccccn2)O1
CCCNC(=O)C[C@@H]1C[C@@H]2c3cc(NC(=O)Cc4ccncc4)ccc3O[C@@H]2[C@H](CO)O1
CS(=O)(=O)Nc1ccc2c(c1)[C@H]1C[C@@H](CC(=O)NCCN3CCCCC3)O[C@@H](CO)[C@H]1O2
COCCNC(=O)C[C@@H]1C[C@H]2c3cc(N(C)C)ccc3O[C@H]2[C@@H](CO)O1
CN(C)C(=O)C[C@@H]1C[C@H]2c3cc(NS(=O)(=O)c4ccc(F)cc4)ccc3O[C@H]2[C@H](CO)O1
CCCNC(=O)C[C@H]1C[C@H]2c3cc(NC(=O)Cc4ccncc4)ccc3O[C@H]2[C@H](CO)O1
CN(C)C(=O)C[C@H]1C[C@@H]2c3cc(NS(=O)(=O)c4ccc(F)cc4)ccc3O[C@@H]2[C@@H](CO)O1
CS(=O)(=O)Nc1ccc2c(c1)[C@H]1C[C@H](CC(=O)NCc3ccc(-c4ccccc4)cc3)O[C@H](CO)[C@H]1O2
O=C(C[C@@H]1C[C@@H]2c3cc(NC(=O)c4ccc5c(c4)OCO5)ccc3O[C@@H]2[C@@H](CO)O1)NCc1ccc(Oc2ccccc2)cc1
CS(=O)(=O)Nc1ccc2c(c1)[C@H]1C[C@H](CC(=O)N3CCc4ccccc4C3)O[C@H](CO)[C@H]1O2
O=C(C[C@@H]1C[C@@H]2c3cc(NC(=O)C4CCC4)ccc3O[C@@H]2[C@@H](CO)O1)NCc1ccc2c(c1)OCO2
CS(=O)(=O)Nc1ccc2c(c1)[C@@H]1C[C@@H](CC(=O)N3CCc4ccccc4C3)O[C@H](CO)[C@@H]1O2
O=C(C[C@@H]1C[C@H]2c3cc(NC(=O)C4CCOCC4)ccc3O[C@H]2[C@@H](CO)O1)NCc1ccccc1
COC(=O)C[C@@H]1C[C@H]2c3cc(NS(=O)(=O)c4cccc(OC)c4)ccc3O[C@H]2[C@@H](CO)O1
O=C(C[C@H]1C[C@@H]2c3cc(NC(=O)C4CCOCC4)ccc3O[C@@H]2[C@H](CO)O1)NCc1ccccc1
O=C(C[C@@H]1C[C@@H]2c3cc(NS(=O)(=O)c4ccc(F)cc4)ccc3O[C@@H]2[C@H](CO)O1)NCc1ccccc1F
CN(C)C(=O)C[C@@H]1C[C@@H]2c3cc(NS(=O)(=O)c4ccc(F)cc4)ccc3O[C@@H]2[C@@H](CO)O1
O=C(C[C@@H]1C[C@@H]2c3cc(NC(=O)Nc4ccccc4)ccc3O[C@@H]2[C@@H](CO)O1)NCc1ccccc1
O=C(C[C@@H]1C[C@H]2c3cc(NC(=O)Nc4ccc(F)cc4)ccc3O[C@H]2[C@H](CO)O1)NCC1CC1
O=C(C[C@H]1C[C@H]2c3cc(NS(=O)(=O)c4ccc(F)cc4)ccc3O[C@H]2[C@@H](CO)O1)NCc1ccccc1F
O=C(C[C@H]1C[C@@H]2c3cc(NC(=O)Nc4ccc(F)cc4)ccc3O[C@@H]2[C@@H](CO)O1)NCC1CC1
Cc1cc(C(=O)N2CCC(C(=O)O)CC2)c(C(F)(F)F)o1
CCN(CC)S(=O)(=O)c1cccc(NC(=O)c2ccc(-n3nc(C)cc3C)cc2)c1
O=C(Nc1cccc(C(F)(F)F)c1)c1ccc(Cn2cc(Br)cn2)o1
CCc1nnc(NC(=O)[C@@H](NC(=O)c2cccc(S(=O)(=O)N(CC)CC)c2)C(C)C)s1
Cc1cc(Nc2cccc(C(F)(F)F)c2)cc(=O)n1-c1cccc(C(F)(F)F)c1
O=C(C[C@H]1C[C@H]2c3cc(NC(=O)C4CCC4)ccc3O[C@H]2[C@@H](CO)O1)NCc1ccc2c(c1)OCO2
O=C(NCc1cccc(F)c1)[C@@H]1[C@@H](CO)[C@@H]2Cn3c(ccc(-c4cccnc4)c3=O)[C@H]1N2CC1CC1
CN(C)CCCNC(=O)[C@H]1[C@H](CO)[C@H]2Cn3c(ccc(C4=CCCC4)c3=O)[C@H]2N1CCC(F)(F)F
Cc1cc(C)c(CN2CCN(C(=O)Cn3ccc(NC(=O)OCc4ccccc4)nc3=O)CC2)c(C)c1
CCCNC(=O)C[C@@H]1C[C@@H]2c3cc(NC(=O)CN(C)C)ccc3O[C@@H]2[C@H](CO)O1
C[C@H](CO)N1C[C@H](C)[C@H](CN(C)C(=O)Nc2ccccc2)Oc2c(NS(=O)(=O)c3ccc(F)cc3)cccc2C1=O 77.5% [at 8 µM]
Cc1nn(C)c(C)c1CN(C)S(=O)(=O)c1ccc2ccccc2c1
O=C(C[C@H]1C[C@H]2c3cc(NC(=O)NC4CCCC4)ccc3O[C@H]2[C@@H](CO)O1)NC1CCCCC1
COc1ccccc1S(=O)(=O)n1cc(Cc2ccccc2)c(N)n1
O=C(NCC[C@@H]1CC[C@@H](NS(=O)(=O)c2ccccc2F)[C@@H](CO)O1)c1ccc(F)cc1
COc1ccc(S(=O)(=O)N[C@@H]2CC[C@@H](CC(=O)NCCc3ccncc3)O[C@@H]2CO)cc1
CC1CN(S(=O)(=O)c2cc(C(=O)NCCC3=CCCCC3)ccc2Cl)CC(C)O1 (stereo unspecified)
